Assay outcomes deposited in PubChem BioAssay by National Center for Advancing Translational Sciences (NCATS).
L3MBTL1 block – blocks human L3MBTL1. Q9Y468. Potency, µM (top dose mostly 57.1 µM), for inactives: at the highest dose activity, negative = inhibition, actives largely listed as inhibitors. AlphaScreen L3MBTL1–H3K9me1 peptide binding. actives 0.66% (n = 230,000). AID 485360; also: % is scaled to controls: 0 for no effect and ±100 for the full control effect; nearly all actives have a fitted effect of over 60% in size
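L3MBTL1 (50 nM) pre-complexed 30 min with biotinylated H3(1-15)K9me1 peptide (75 nM), then compounds added for 30 min at room temperature; AlphaScreen streptavidin donor/nickel chelate acceptor beads (10 ug/mL final) read after 30 min dark incubation.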
HP1b binding inh – HP1-beta chromodomain-methylated histone interaction inhibition; P83916; AlphaScreen HP1-beta / biotin-H3K9me3 peptide binding; Potency, µM (titrated, usually from 114 µM), for the others: top-dose activity change, negative = inhibition, actives largely listed as inhibitors; actives 0.56% (n = 390,000); also: nearly all actives have a fitted effect of over 70% in size
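Compound inhibition of the preformed complex between 50 nM HP1-beta and 50 nM biotinylated H3K9me3 peptide was read by AlphaScreen. Buffer was PBS pH 7.4 with 0.01% Tween-20. Incubations ran 30 min at room temperature, with 10 ug/mL donor/acceptor beads.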
BAZ2B block – inhibitors of human BAZ2B bromodomain; Q9UIF8; AlphaScreen BAZ2B-H3K14Ac peptide displacement; Potency, µM (doses to about 114 µM), inactives show at the highest dose activity change, negative = inhibition, actives largely listed as inhibitors; actives 4.4% (n = 360,000); also: % is scaled to controls: 0 for no effect and ±100 for the full control effect; nearly all actives have a fitted effect of over 60% in size
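AlphaScreen luminescence quantifies BAZ2B engagement of H3K14Ac peptide; the protein and biotinylated peptide are both at 50 nM final, buffer PBS pH 7.4 with 0.01% Tween-20, all steps at room temperature.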
Sfp inh – Sfp phosphopantetheinyl transferase inhibition; Q9F4F7; Biochemical Sfp PPTase activity, qHTS; Potency, µM, for inactives: largest response in the series, negative = inhibition, hits mostly inhibitors; actives 3.5% (n = 310,000); AID 1490;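 also: the enzyme is Sfp with the accession as filed and its product quenches rhodamine fluorescence; 0% = enzyme reaction without inhibitor and -100% = no enzyme wells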
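Fluorescence-quenching assay: 15 nM Sfp-PPTase preincubated 15 min at room temperature with compound, then 5 uM rhodamine-CoA and 12.5 uM BHQ-2-labelled YbbR peptide added. Fluorescence (ex 525/em 598 nm) read at start and after 30 min; difference gives rate.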
JMJD2A Tudor inh – inhibitors of human JMJD2A Tudor domain. O75164. AlphaScreen JMJD2A-Tudor / H3K4me3 peptide binding. Potency, µM (series often up to 114 µM), for inactives: top-dose activity change, negative = inhibition, actives largely listed as inhibitors. actives 4.4% (n = 390,000). AID 504339; also: % is scaled to controls: 0 for no effect and ±100 for the full control effect; nearly all actives have a fitted effect of over 50% in size
G9a inh – inhibitors of human histone lysine methyltransferase G9a. Q96KQ7. actives 8.8% (n = 350,000). G9a H3K9 monomethylation, AlphaScreen, 2 h. Potency, µM (series often up to 102 µM), inactives show at the highest dose activity, negative = inhibition, hits mostly inhibitors; also: % is scaled to controls: 0 for no effect and ±100 for the full control effect; nearly all actives have a fitted effect of over 75% in size
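Readings reflect AlphaScreen signal from monomethyl-H3K9 antibody detection. HMT at 20 nM; substrate b-H3K9 500 nM; cofactor SAM 20 uM; 2 h RT reaction; compounds tested as titrations in qHTS with 15 min preincubation.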
* marks the source's active call; other numbers are inactive results; ? = inconclusive; · = not tested or not shown; ! = repeats disagree; [ ] = another dose, or the depositor's remark. Most compounds without a hit are left out; they make up all but 12% or so of the library. Calls follow the shape of the dose curve; as a rule, active = well fitted curve in the direction sought with a large enough effect; inconclusive = small, poorly fitted or top-dose-only effect, or another doubt; inactive = no such curve, though single readings can be large; an effect the other way counts as inactive or inconclusive. Potency is read from the fitted curve at half-maximal effect.

SMILES	L3MBTL1 block	HP1b binding inh	BAZ2B block	Sfp inh	JMJD2A Tudor inh	G9a inh
CCOC(=O)C1CCN(Cc2cn3c(-c4ccc(OC)cc4)nnc3s2)CC1	·	3%[57 µM]	?	·	-24%	13µM*
O=C(O)CCC/C=C\C[C@@H]1[C@@H](/C=C/[C@H](O)C2Cc3ccccc3C2)[C@@H](F)C[C@@H]1O	·	·	·	·	·	-4%[59 µM]
CCCOc1ccc(N2C(=O)C3C(C(C)C)NC4(C(=O)c5ccccc5C4=O)C3C2=O)cc1 (stereo not given)	·	16%	-5%	-2%	-18%	?
Cc1ccccc1N1Cc2ccccc2C1	-8%	52%	?	-5%	-13%	7.9µM*
COc1cc(OC)c(NC(=O)Cn2c(=O)cc(C(F)(F)F)c3c(C)nn(C)c32)cc1Cl	·	50%	5%	·	-7%	9%[59 µM]
Cc1c(NC(=O)c2ncn[nH]2)cccc1-c1nc2ccccc2s1	-21%	-29%	25µM*	-13%	?	?
COc1cccc(-c2cc(NCc3cnc(C)cn3)ncn2)c1	·	·	·	-22%	·	-37%[0.501 µM]
C[C@H](NC(=O)/C(C#N)=C/c1ccc(O)c(O)c1)c1ccccc1	·	·	·	?	·	7.9µM*
CC(C)(C)OC(=O)N1CCC(Cc2cc(-c3cccnc3)no2)(C(=O)O)CC1	1%	29%	-15%	·	-4%	-42%[2.33 µM]
CCc1ccc(-n2nc(C)c3c(C)cc(=O)n(Cc4nc(-c5ccccc5)oc4C)c32)cc1	·	119%	22%	·	-8%	28%[59 µM]
N#Cc1cccc(NS(=O)(=O)c2ccccc2Cl)c1	1%	28%	10%	·	-2%	-14%[59 µM]
CCOc1ccc(C(=O)Nc2ncn[nH]2)cc1	-11%	32%	50µM*	1%	-18%	-7%
CCC(C)NC(=O)CN(c1cc(Cl)cc(Cl)c1)S(C)(=O)=O (stereo not given)	-2%	51%	7%	12%	-3%	-5%
S=c1[nH]nc(-c2n[nH]c3c2CCC3)n1/N=C/C=C/c1ccccc1	·	5%	-11%	-1%	50µM*	·
CC(C)NCc1cccc([N+](=O)[O-])c1	-2%	?	56µM*	?	20µM*	2.5µM*
CCOC(=O)c1c(NC(C)=O)c2c3c(sc2n1Cc1ccc(Cl)cc1)CCCC3	·	26%	-3%	·	-17%	5%[59 µM]
CCOC(=O)CCCc1sc(N)nc1-c1[nH]c(=O)[nH]c1C	-91%	?	6.3µM*	22µM*	2.2µM*	4.5µM*
COc1cccc2sc(N(CCCN(C)C)C(=O)c3sc4ccccc4c3Cl)nc12	-6%	-15%	?	?	?	?
CC(=O)N(Cc1ccc(F)cc1)C1=C(NCCc2ccccc2)C(=O)c2ccccc2C1=O	·	-68%	14µM*	-11%	20µM*	28µM*
CSc1ccc(CN(C)C(=O)c2cc(Cl)c3c(c2)OCCO3)cc1	·	13%	?	4%	-17%	56µM*
Cc1cc(SCC(=O)N/N=C/c2ccc(O)c(O)c2)nc2ccccc12	?	?	45µM*	-17%	?	·
COc1ccc(C2=NN(C(N)=S)C(c3ccco3)C2)cc1 (stereo not given)	-16%	-16%	?	11µM*	-36%	22µM*
Cc1ccc(OC(C)C(=O)Nc2ccc(S(=O)(=O)N3CCOCC3)cc2)cc1 (stereo not given)	·	9%	-13%	-2%	-13%	·
CCCNC(=O)c1ccc(N2CCC3(CC2)CC(c2ccccc2)=NO3)c(NC(=O)Cc2ccc(F)cc2)c1	-5%	28%	?	6%	-32%	50µM*
CCCCn1c(=O)n(Cc2cccc(F)c2)c(=O)c2c1ncn2Cc1ccco1	-10%	10%	6%	40µM*	-16%[11.4 µM]	5%[12.7 µM]
COC(=O)c1ccccc1S(=O)(=O)N1CCC(C(=O)OCC(=O)c2ccccc2OC)CC1	22%	28%	-31%	·	-14%	40µM*
COc1ccc(/C(C)=N/NC(=O)Cc2ccc(Cl)cc2)cc1	0%	27%	0%	-7%	-6%	·
